Screening data deposited in PubChem BioAssay by National Center for Advancing Translational Sciences (NCATS).
D1 ag – agonists of human D1 dopamine receptor; P21728; HEK293 T-REx D1 cells, calcium flux, agonist mode; activation, % at 2 µM; 1% of 360,000 active; further: 0% is about no effect
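Inducible HEK293 T-REx D1 cells, force-coupled to calcium signalling, were plated at 4000 cells/well with tetracycline and held overnight at 30 C. After no-wash calcium dye loading, compound-evoked calcium rise over 180 s flagged agonists.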
TRHR agonist – agonists of human TRH receptor | P34981 | TRHR cells, calcium flux fluo-8, FDSS agonist mode | activation, % at 2 µM | 0.18% of 360,000 active | AID 493084; further: 0% is about no effect
Target sequence (P34981 whole entry, looked up): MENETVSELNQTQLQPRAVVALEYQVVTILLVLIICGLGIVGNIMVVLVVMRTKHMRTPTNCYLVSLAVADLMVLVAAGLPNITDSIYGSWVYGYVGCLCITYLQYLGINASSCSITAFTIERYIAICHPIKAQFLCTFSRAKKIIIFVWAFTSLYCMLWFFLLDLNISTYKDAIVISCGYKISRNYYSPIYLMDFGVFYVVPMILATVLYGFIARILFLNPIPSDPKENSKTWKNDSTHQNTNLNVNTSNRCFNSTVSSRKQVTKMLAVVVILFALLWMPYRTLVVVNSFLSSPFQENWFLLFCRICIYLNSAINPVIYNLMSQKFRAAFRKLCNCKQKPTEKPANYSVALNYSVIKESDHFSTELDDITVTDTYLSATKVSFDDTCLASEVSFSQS
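Read-out: compound-evoked intracellular calcium rise in TRHR cells, fluo-8 dye, kinetic FDSS fluorescence at 1 s/cycle following a 10-cycle baseline. Cells cultured overnight before dye loading (30 min–1.5 h, RT).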
D1 potentiator – potentiators of human D1 dopamine receptor; P21728; HEK293 TREx D1 cells, calcium flux, dopamine EC20 potentiation; potentiation, % at 10 µM; 0.036% of 360,000 active; in the data active means potentiation above about 30%; further: 0% is about no effect
D1 antag – blocks dopamine activation of the human D1 receptor; HEK293 TREx D1 cells, calcium flux, dopamine EC80; stronger effect = lower value; 3.2% of 360,000 active; P21728; activity change, negative = inhibition, % at 10 µM; AID 504652; in the data active means activity change below about -30%; further: on the % scale 0 is the no-effect control and ±100 the full control effect
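Compound effects on dopamine-evoked calcium signalling were measured in tetracycline-induced HEK293 Trex D1 cells. Dopamine at EC80 followed a 180 s compound pre-read, and fluorescence was tracked kinetically for 180 s more.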
TRHR PAM – TRH receptor (human) allosteric enhancement. P34981. TRHR cells, fluo-8 calcium fluorescence, EC20 TRH enhancement. enhancement, % at 2 µM. 0.66% of 360,000 active. AID 493056; in the data active means enhancement above about 30%; further: 0% is about no effect
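Enhancer read-out: after compound pinning and an initial kinetic agonist-mode read, an EC20 of TRH (10 nM final) was injected and fluo-8 calcium signal (Ex 480/Em 530) followed at 1 s/cycle for 100 cycles in TRHR-expressing cells.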
Numbers without * were called inactive; x = not tested or not shown. Sampled rows, rich in hits. Any-hit rate of the full collection: about 4.7%. Unless noted, no stated cut-off is given here; in the data, active means activation above about 30%; inactive means the rest.

SMILES | D1 ag | TRHR agonist | D1 potentiator | D1 antag | TRHR PAM
CCCn1c(=O)c(C(=O)Nc2cccc(C)n2)c(O)c2ccccc21 | 3.6 | 0.7 | 3.8 | 13.9 | 8.6
CCOC(=O)c1ccc(-c2ccc(/C=C(\C#N)c3nc4ccc(C)cc4[nH]3)o2)cc1 | 269.6* | 119.7* | 0.7 | 8.0 | 2.3
Cc1cc(C)c(OCCN2CCCC2)c(Cl)c1 | 4.7 | 0.1 | 4.2 | -59.5* | -1.7
COc1ccccc1NC(=O)/C(=C\c1cccnc1)NC(=O)c1ccc(C)cc1 | 1.5 | 0.3 | 2.9 | -32.0* | -2.2
COC(=O)c1ccccc1NC(=S)NC(=O)C1CCCCC1 | 2.5 | 0.2 | -8.3 | -64.5* | 2.0
CC(C)Cn1c(-c2ccco2)n[nH]c1=S | 2.0 | 0.2 | -1.7 | 3.7 | 34.7*
Cc1ccc(C)c(N2CCN(C(=O)c3cn(CC(C)C)c(=O)c4c3c3ccccc3n4C)CC2)c1 | 1.1 | 1.5 | 2.4 | 2.6 | 10.4
CC(C)Nc1nc2c(S(=O)(=O)c3cccc(Cl)c3)nnn2c2ccsc12 | 2.2 | 0.7 | -8.0 | -56.9* | -17.5
CC(Sc1nc(=O)cc(N)n1CCc1ccccc1)C(=O)Nc1ccc(Cl)cc1 (stereo not drawn) | 16.3 | 0.5 | -1.8 | -33.4* | 6.8
Cc1ccc(N(CC(=O)NCCSc2ccccc2)S(=O)(=O)c2ccc(F)cc2)cc1 | 18.7 | 3.4 | -1.9 | -31.3* | -9.2
Cc1ccc(S(=O)(=O)N2CCOCC2)cc1C(=O)OCCOc1cccc(Cl)c1 | 30.6* | -0.5 | 2.4 | -14.6 | 9.7
CCOc1ccc(NC(=O)CC2C(=O)N(c3ccccc3)C(=O)N2Cc2ccco2)cc1 (stereo not drawn) | -1.6 | -0.1 | -4.5 | -42.4* | 15.1
CCOc1ccc(NC(=O)CN(C)C(=O)CCNC(=O)c2ccccc2Cl)cc1OCC | 2.7 | -0.3 | -0.8 | -2.2 | -1.0
CC(OC(=O)Cc1cccc(C(F)(F)F)c1)C(=O)Nc1ccc(Cl)cn1 (stereo not drawn) | 5.0 | -0.5 | -4.8 | -2.3 | 0.2
COc1ccc(NC(=O)COC(=O)Cc2ccc(-c3ccccc3)cc2)c(OC)c1 | 2.5 | -0.5 | 0.8 | 5.4 | -4.0
CN(c1ccccc1)c1ccc(/C=C/[N+](=O)[O-])cc1 | 139.7* | -1.6 | -13.6 | -52.3* | 3.1
COc1ccc(OC)c(NC(=O)COC(=O)c2ccc(S(=O)(=O)N3CCOCC3)cc2)c1 | 1.5 | -0.8 | 14.4 | -51.4* | 11.3
COc1ccccc1Oc1nc2c(c(=O)n(C)c(=O)n2C)n1Cc1cccc(Br)c1 | 7.4 | -0.7 | 0.1 | 7.0 | -1.9
CC(=O)Nc1ccc(NC(=O)CCCn2nc(C)c3sc4ccccc4c3c2=O)cc1 | 9.7 | 0.9 | 1.8 | 4.2 | 1.5
Cc1ccccc1N1CC(C(=O)Nc2ccc(S(=O)(=O)N3CCCCC3)cc2)CC1=O (stereo not drawn) | 4.5 | -0.9 | -1.7 | -10.5 | 34.8*
CC(C)(C)C1(O)CC(C(F)(F)F)=NN1C(=O)Cc1ccc([N+](=O)[O-])cc1 (stereo not drawn) | 6.5 | 0.8 | -6.2 | -34.0* | -5.5
CCCc1nn(-c2cc(Cl)ccc2OC)c2c1C(=O)CCC2 | 3.7 | 0.5 | 1.8 | -46.2* | 6.5
O=C(c1ccc(NC(=S)NCc2ccc(Cl)cc2)cc1)N1CCCCC1 | 49.5* | -2.1 | 0.0 | -17.8 | 4.8
COc1ccc(OCCCn2c(=O)oc3ccc(C)cc32)cc1 | 73.2* | -0.8 | 2.2 | -32.2* | 2.7
COc1ccc(S(=O)(=O)Cc2ccc(C(=O)N3CCC(C(N)=O)CC3)o2)cc1 | 0.9 | -0.8 | -6.2 | -14.7 | -1.4
SMILES | D1 ag | TRHR agonist | D1 potentiator | D1 antag | TRHR PAM
CCC(CO)Nc1ncnc2onc(-c3ccc(F)cc3)c12 (stereo not drawn) | 1.0 | -0.1 | -1.9 | 4.6 | 39.6*
O=C1C=CC(=O)N1Nc1ccc(Br)cc1 | 8.7 | 0.9 | -5.1 | 5.4 | 33.1*
COC(=O)C1=C(C)N(Cc2ccccc2)C(=NCC2CC2)N[C@H]1c1ccccc1 | 1.0 | -0.6 | 1.9 | -7.1 | 17.7
CCc1ccc(-n2c(=O)c3cccnc3n2CC(=O)NCc2ccc(F)cc2)cc1 | 7.3 | 0.7 | -6.2 | -36.3* | -9.4
CC(=O)O[C@H]1C[C@@]2(C)[C@@H](C[C@@H](O)[C@H]3[C@@]4(C)CC[C@@H](O)[C@@H](C)[C@@H]4CC[C@@]32C)/C1=C(\CCC=C(C)C)C(=O)O | -1.1 | 0.4 | 2.5 | 6.9 | -4.0
S=c1[nH]nc(COc2ccccc2)n1/N=C/c1ccccc1Br | 2.8 | -0.4 | -4.5 | 7.7 | -5.6
COc1ccc(OC)c(/C=C/C(=O)N(C)CC(=O)Nc2ccc(C)cc2)c1 | 1.6 | -0.5 | -1.4 | 8.2 | 8.7
CCc1ccc(CN(Cc2cn[nH]c2-c2ccc(OC)cc2)C(=O)Nc2cc(Cl)ccc2OC)cc1 | 1.6 | -0.8 | 3.9 | -62.4* | 2.3
Cc1ccccc1C(=O)OCc1cc(=O)n2c(C)csc2n1 | 5.7 | -0.7 | -0.1 | 6.9 | 1.3
COc1ccc(C)cc1NC(=O)COC(=O)Cc1ccc(-c2ccccc2)cc1 | 15.3 | -0.5 | 0.3 | -35.8* | -2.3
Cc1ccc(CN(C(=O)COc2ccc([N+](=O)[O-])cc2)c2ccccn2)cc1 | 6.3 | -0.5 | -1.1 | -15.1 | -0.7
C/C(N)=C(/C#N)C(=O)COC(=O)c1ccc(C#N)cc1 | 4.0 | -0.1 | -7.2 | -44.2* | 0.6
C[C@@H](C(=O)CC(=O)OC(C)(C)C)[C@@H](O)c1ccccc1 | -1.0 | 0.9 | 0.4 | -6.2 | 0.9
CCN1CCN(CCCNC(=O)Cn2c(-c3cccs3)cc3cc(F)ccc32)CC1 | 35.9* | -0.8 | 3.8 | -6.1 | 6.1
COC(=O)c1ccccc1NC(=O)c1ccc2nc(Cc3ccccc3)oc2c1 | 4.2 | 0.5 | 3.5 | -2.2 | -2.3
CN1CCN(S(=O)(=O)c2cccc(C(=O)Nc3nc(-c4ccccc4)cs3)c2)CC1 | 15.2 | -1.1 | -5.3 | -32.0* | 8.9
O=C(NCCc1ccccc1)c1c2c(nc3ccccc13)C(=O)N(C1CCCCC1)C2 | 0.4 | -0.6 | -4.0 | 12.3 | -5.2
CC(=O)Nc1cc(C(=O)NCc2ccc(F)cc2)ccc1Sc1ccc(C)cc1 | -3.1 | -1.0 | -0.8 | -39.3* | 4.5
Cc1cccc(C(=O)OCC(=O)NC2CCCCCCC2)c1 | 0.2 | -1.4 | 2.9 | 1.3 | -14.9
CN1C2CCC1/C(=C/c1cccn1C)C(=O)/C2=C\c1cccn1C | 187.3* | -0.9 | -3.8 | -6.1 | 20.6
CCCCCN(C(=O)COC(=O)c1ccc(Br)o1)c1c(N)n(CCCC)c(=O)[nH]c1=O | 2.6 | -1.2 | -1.3 | 6.6 | 19.4
Cc1ccccc1CNC(=O)Cc1ccccc1[N+](=O)[O-] | 1.2 | -0.4 | -2.7 | 1.2 | 0.6
CC(C)(C)OC(=O)Cc1nnc(-c2nc3ccccc3[nH]2)s1 | 6.7 | 0.9 | 24.1 | 1.5 | -0.3
